Data taken from PubChem BioAssay (EPA / NIEHS).
Results filed as inconclusive are left out. Calls of active or inactive are those of the source. How the source made its calls: active means hit-call score of the fitted dose curve at least 0.9, where 1 is the maximum; inconclusive means response in the unintended direction; inactive means score below 0.9.

The compounds below were run against human Sirtuin 2 (SIRT2), SIRT2 (gene 22933) (UniProt Q8IXJ6) (assay: NVS_ENZ_hSIRT2: NovaScreen (NVS) Enzymatic Assay for human Sirtuin 2 (SIRT2) (AID 2283217)).
Sequence of human Sirtuin 2 (SIRT2), SIRT2 (gene 22933) (Q8IXJ6 whole entry, looked up): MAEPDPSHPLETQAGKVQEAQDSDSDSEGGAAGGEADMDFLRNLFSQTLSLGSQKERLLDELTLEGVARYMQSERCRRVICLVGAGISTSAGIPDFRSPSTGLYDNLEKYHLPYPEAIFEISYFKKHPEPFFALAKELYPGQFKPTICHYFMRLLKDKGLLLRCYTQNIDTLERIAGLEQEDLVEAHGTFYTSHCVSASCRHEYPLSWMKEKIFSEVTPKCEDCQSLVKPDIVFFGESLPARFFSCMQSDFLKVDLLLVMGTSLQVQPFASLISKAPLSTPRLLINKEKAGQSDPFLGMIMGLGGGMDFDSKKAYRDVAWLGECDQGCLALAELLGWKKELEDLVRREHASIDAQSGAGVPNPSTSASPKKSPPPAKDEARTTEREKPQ
Outline: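 Cell-free recombinant human SIRT2, fluorescent substrate with product separated by electrophoretic mobility shift, 1 hr. Screened in duplicate at 25 uM; hits rerun singly in concentration-response up to 50 uM, relative to DMSO.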
With `CCCCCCCC/C=C\CCCCCCCC(=O)OC[C@@H](O)[C@H]1OC[C@H](O)[C@H]1O` the outcome was “inactive”. With `Cc1nc(-c2ccccn2)ncc1C(=O)Nn1cc(C)c2cc(F)ccc21` the outcome was “inactive”. For `COCc1nnc(-c2ccc[n+]([O-])c2)n1-c1c(Cl)c(Cl)cc2[nH]c(=O)c(=O)[nH]c12`, the outcome was “inactive”. In the case of `O=C(O)c1ccc2c(c1)nc(C(=O)NC1CCN(C3CC3)CC1)n2Cc1cc(-c2ccc(Cl)s2)on1`, the outcome was “inactive”. With `CCCC(CCC)C(=O)O` the outcome was “inactive”. For `Cc1ncc([C@@H](CCCCCCc2ccc3c(n2)NCCC3)CC(=O)O)cn1`, the outcome was “inactive”.

The compounds below were run against human Sirtuin 3 (SIRT3), SIRT3 (gene 23410) (UniProt Q9NTG7) (assay: NVS_ENZ_hSIRT3: NovaScreen (NVS) Enzymatic Assay for human Sirtuin 3 (SIRT3) (AID 2283222)).
Sequence of human Sirtuin 3 (SIRT3), SIRT3 (gene 23410) (Q9NTG7 whole entry, looked up): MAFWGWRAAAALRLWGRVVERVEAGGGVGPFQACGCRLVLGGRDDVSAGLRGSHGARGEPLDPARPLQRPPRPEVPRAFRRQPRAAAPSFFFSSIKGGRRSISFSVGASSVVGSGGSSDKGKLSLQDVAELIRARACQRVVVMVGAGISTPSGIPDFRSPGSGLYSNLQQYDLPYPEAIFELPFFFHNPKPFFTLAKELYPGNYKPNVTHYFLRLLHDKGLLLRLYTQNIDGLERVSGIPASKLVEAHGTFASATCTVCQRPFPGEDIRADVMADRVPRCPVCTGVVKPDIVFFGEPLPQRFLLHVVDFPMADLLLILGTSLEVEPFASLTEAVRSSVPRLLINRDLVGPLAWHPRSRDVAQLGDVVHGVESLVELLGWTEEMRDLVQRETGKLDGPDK
Outline: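 Cell-free enzyme assay with recombinant protein and fluorescent substrate, product separated by electrophoretic mobility shift; read 1 hour after dosing. Screened in duplicate at 25 uM, then singleton concentration-response up to 50 uM; loss of signal versus DMSO.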
For `Cn1cc[nH]c1=S`, the outcome was “inactive”. With `CC(C)c1nnc2ccc(-c3ocnc3-c3cc(F)ccc3F)cn12` the outcome was “inactive”. For `CCCC(CCC)C(=O)O`, the outcome was “inactive”. With `Cc1ncc([C@@H](CCCCCCc2ccc3c(n2)NCCC3)CC(=O)O)cn1` the outcome was “inactive”.

These compounds were tested against human SRC Proto-Oncogene, Non-receptor Tyrosine Kinase (SRC), SRC (gene 6714) (UniProt P12931) (assay: NVS_ENZ_hSRC: NovaScreen (NVS) Enzymatic Assay for human SRC Proto-Oncogene, Non-receptor Tyrosine Kinase (SRC) (AID 2283223)).
Sequence of human SRC Proto-Oncogene, Non-receptor Tyrosine Kinase (SRC), SRC (gene 6714) (P12931 whole entry, looked up): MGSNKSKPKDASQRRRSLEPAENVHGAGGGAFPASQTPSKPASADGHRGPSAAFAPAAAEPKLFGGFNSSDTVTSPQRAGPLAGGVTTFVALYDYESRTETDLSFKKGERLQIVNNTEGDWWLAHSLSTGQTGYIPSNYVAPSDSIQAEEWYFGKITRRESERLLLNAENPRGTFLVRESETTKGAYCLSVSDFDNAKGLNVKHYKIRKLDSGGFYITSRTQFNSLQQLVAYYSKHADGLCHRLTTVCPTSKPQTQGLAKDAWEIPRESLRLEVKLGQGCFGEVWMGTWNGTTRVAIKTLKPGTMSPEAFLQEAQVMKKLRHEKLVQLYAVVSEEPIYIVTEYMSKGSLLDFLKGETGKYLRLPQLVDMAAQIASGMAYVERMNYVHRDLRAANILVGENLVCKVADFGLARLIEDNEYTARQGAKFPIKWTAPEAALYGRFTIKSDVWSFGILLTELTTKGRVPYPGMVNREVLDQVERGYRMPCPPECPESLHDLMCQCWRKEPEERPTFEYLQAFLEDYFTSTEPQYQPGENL
Outline: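 Cell-free kinase activity assay with fluorescent substrate, product separated by electrophoretic mobility shift, read 1 h after dosing. Duplicate single point at 25 uM, then concentration-response up to 50 uM; loss of signal versus DMSO.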
In the case of `CCCCCCCC/C=C\CCCCCCCC(=O)OC[C@@H](O)[C@H]1OC[C@H](O)[C@H]1O`, the outcome was “inactive”. In the case of `Cn1c(=O)c2[nH]cnc2n(C)c1=O`, the outcome was “inactive”. For `O=c1[nH]cnc2c1ncn2[C@H]1CC[C@@H](CO)O1`, the outcome was “inactive”. In the case of `O=C(O)c1ccc2c(c1)nc(C(=O)NC1CCN(C3CC3)CC1)n2Cc1cc(-c2ccc(Cl)s2)on1`, the outcome was “inactive”. For `CCCC(CCC)C(=O)O`, the outcome was “inactive”.

Each compound was assayed against human Tropomyosin Receptor Kinase A (TRKA), NTRK1 (gene 4914) (UniProt P04629) (assay: NVS_ENZ_hTrkA: NovaScreen (NVS) Enzymatic Assay for human Tropomyosin Receptor Kinase A (TRKA) (AID 2283224)).
Sequence of human Tropomyosin Receptor Kinase A (TRKA), NTRK1 (gene 4914) (P04629 whole entry, looked up): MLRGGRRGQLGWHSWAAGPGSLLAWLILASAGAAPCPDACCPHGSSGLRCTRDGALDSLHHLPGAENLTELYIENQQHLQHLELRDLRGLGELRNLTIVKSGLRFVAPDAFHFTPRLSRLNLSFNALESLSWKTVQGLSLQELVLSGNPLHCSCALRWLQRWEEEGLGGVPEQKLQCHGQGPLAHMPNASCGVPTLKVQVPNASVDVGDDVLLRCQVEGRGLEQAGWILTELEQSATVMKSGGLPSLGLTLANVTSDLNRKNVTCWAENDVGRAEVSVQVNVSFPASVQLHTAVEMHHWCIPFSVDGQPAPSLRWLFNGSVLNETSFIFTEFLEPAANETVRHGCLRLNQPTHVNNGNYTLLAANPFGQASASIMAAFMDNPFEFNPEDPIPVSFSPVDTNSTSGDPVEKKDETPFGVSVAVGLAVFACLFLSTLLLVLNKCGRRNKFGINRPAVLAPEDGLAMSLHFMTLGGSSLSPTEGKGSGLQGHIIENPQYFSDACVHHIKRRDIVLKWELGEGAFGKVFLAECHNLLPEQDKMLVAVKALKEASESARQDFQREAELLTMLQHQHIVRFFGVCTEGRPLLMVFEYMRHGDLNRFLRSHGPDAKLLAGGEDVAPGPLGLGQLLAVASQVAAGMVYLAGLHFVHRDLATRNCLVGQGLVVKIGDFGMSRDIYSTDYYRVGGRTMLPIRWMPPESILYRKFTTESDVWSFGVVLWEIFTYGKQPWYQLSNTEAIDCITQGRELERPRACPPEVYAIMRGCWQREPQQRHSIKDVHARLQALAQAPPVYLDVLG
Description: NVS_ENZ_hTrkA is a biochemical, single-readout assay that uses extracted gene-proteins in a cell-free assay. Measurements were taken 1 hour after chemical dosing in a 384-well plate.NVS_ENZ_hTrkA is one of one assay component(s) measured or calculated from the NVS_ENZ_hTrkA assay. It is designed to make measurements of enzyme activity, a form of enzyme reporter, as detected with fluorescence intensity signals by Fluorescence and electrophoretic mobility shift technology.Data from the assay component NVS_ENZ_hTrkA was analyzed into 1 assay endpoint. This assay endpoint, NVS_ENZ_hTrkA, was analyzed in the positive analysis fitting direction relative to DMSO as the negative control and baseline of activity. Using a type of enzyme reporter, loss-of-signal activity can be used to understand changes in the enzymatic activity as they relate to the gene NTRK1. Furthermore, this assay endpoint can be referred to as a primary readout, because this assay has produced multiple assay endpoints where this one serves a enzymatic activity function. To generalize the intended target to other relatable targets, this assay endpoint is annotated to the kinase intended target family, where the subfamily is receptor tyrosine kinase.
Binding assays used specific radioligands (tritiated, iodinated) with non-radioactive competitive displacement ligands in agonist or antagonist protocols (as indicated) and various reference compounds and inhibitors to titrate specific binding to receptors and transporters. Most enzyme assays (CYPs, kinases, phosphatases, proteases, HDACs) used recombinant protein and specific substrates (fluorescence mostly, some colorimetric and radioactive) and inhibitors, followed by a biochemical separation of substrate and product. All assays for the biochemical HTS were initially run in duplicate at a single concentration (10 uM for CYP450 assays and 25 uM for all others). Assay-chemical combinations meeting a pre-defined threshold (e.g., 30% inhibition and other criteria defined below) were then run in singleton concentration-response format with maximum concentration of 20 uM for CYPs and 50 uM for all others. Each assay was run with positive and negative controls, and concurrent controls on every plate. The follow-up (secondary) screen tested active chemical-pairs in concentration series, as well as a few additional assays not tested in the primary screen, some selected negative inactives, and several cases re-run in the concentration series for confirmatory purposes.
In the case of `CCN(CC)C(=S)SSC(=S)N(CC)CC`, the outcome was “inactive”. In the case of `Cc1nc(-c2ccccn2)ncc1C(=O)Nn1cc(C)c2cc(F)ccc21`, the outcome was “inactive”. With `O=c1[nH]cnc2c1ncn2[C@H]1CC[C@@H](CO)O1` the outcome was “inactive”. For `CCCC(CCC)C(=O)O`, the outcome was “inactive”.

Each compound was assayed against human Vascular Endothelial Growth Factor Receptor 1 (VEGFR1), FLT1 (gene 2321) (UniProt P17948) (assay: NVS_ENZ_hVEGFR1: NovaScreen (NVS) Enzymatic Assay for human Vascular Endothelial Growth Factor Receptor 1 (VEGFR1) (AID 2283226)).
Sequence of human Vascular Endothelial Growth Factor Receptor 1 (VEGFR1), FLT1 (gene 2321) (P17948 whole entry, looked up): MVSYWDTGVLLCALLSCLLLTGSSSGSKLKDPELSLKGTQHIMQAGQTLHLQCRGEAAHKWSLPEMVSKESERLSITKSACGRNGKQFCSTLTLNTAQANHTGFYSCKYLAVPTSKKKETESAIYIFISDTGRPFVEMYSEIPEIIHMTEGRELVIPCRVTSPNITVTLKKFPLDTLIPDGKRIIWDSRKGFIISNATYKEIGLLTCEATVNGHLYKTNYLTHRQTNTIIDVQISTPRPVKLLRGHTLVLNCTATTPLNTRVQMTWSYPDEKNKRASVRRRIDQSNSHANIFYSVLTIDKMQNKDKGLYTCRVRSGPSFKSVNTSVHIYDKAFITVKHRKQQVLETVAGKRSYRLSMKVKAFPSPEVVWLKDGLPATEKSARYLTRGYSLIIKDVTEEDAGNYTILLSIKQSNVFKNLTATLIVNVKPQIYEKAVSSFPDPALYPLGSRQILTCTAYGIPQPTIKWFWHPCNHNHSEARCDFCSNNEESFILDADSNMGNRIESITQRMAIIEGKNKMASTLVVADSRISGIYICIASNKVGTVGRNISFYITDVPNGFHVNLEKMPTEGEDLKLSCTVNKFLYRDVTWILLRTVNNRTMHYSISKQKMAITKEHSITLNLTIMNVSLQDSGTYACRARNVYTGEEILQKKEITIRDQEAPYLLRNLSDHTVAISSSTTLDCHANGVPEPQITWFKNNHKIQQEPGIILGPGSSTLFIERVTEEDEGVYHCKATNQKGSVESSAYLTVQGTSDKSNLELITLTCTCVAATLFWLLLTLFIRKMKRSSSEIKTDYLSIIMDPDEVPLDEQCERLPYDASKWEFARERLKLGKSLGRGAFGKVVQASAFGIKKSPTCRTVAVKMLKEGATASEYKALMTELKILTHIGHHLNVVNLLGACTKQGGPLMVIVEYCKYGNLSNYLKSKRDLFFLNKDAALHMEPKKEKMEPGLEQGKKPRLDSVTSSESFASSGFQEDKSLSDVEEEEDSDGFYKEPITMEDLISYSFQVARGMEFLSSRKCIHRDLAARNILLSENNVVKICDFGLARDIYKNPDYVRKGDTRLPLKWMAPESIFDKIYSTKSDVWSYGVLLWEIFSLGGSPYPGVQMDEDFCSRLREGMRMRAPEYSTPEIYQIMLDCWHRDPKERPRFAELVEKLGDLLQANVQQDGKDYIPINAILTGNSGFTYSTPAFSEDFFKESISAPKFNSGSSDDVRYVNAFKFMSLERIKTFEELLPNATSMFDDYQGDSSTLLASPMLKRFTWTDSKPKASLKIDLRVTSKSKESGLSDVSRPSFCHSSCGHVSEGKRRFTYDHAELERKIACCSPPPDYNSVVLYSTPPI
Outline: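 Cell-free assay of recombinant human VEGFR1 kinase with substrate, measured 1 h after dosing; fluorescence with electrophoretic mobility-shift separation of substrate and product, referenced to DMSO; primary screen at 25 uM in duplicate, actives then run in concentration series.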
For `CCCCCCCC/C=C\CCCCCCCC(=O)OC[C@@H](O)[C@H]1OC[C@H](O)[C@H]1O`, the outcome was “inactive”. In the case of `Cc1nc(-c2ccccn2)ncc1C(=O)Nn1cc(C)c2cc(F)ccc21`, the outcome was “inactive”. With `O=C(NO)C1(NS(=O)(=O)c2ccc(Oc3ccc(F)cc3)cc2)CCOCC1` the outcome was “inactive”.
